Seven molecules from PubChem BioAssay can be followed below.

Experiment [1] in a line: HepG2 liver cancer cell viability effects, profiling panel, resazurin fluorescence, 24 h, PK04 Diversity Set (AID 1172). The conditions noted are these: higher = more signal.
The nature of experiment [2]: basal S. cerevisiae growth modulation, no modifier, primary screen, OD600, strain BY4716, 24 h, basal condition (AID 1173). The conditions noted are these: OD600, 24 h, higher = more signal, called active from +8 up or from −8 down.
Experiment [3] can be described thus: MM1S myeloma cell viability, profiling panel, resazurin fluorescence, basal, 24 h, PK04 Diversity Set (AID 1174).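 Also: MM1S multiple myeloma cell line.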 The conditions noted are these: higher = more signal, called active from +8 up or from −8 down.
For experiment [4], the target named is Dihydroorotate dehydrogenase (quinone), mitochondrial (Plasmodium falciparum (isolate 3D7)) (UniProt Q08210). The experiment can be described thus: PfDHODH enzyme inhibitors, primary screen, biochemical, C-terminal His tag, absorbance 600 nm (AID 1175).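 Also: recombinant parasite enzyme with a five histidine tag at its C terminus.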 The conditions noted are these: DCIP absorbance 600 nm, higher = more signal, called active from +8 up or from −8 down.
Sequence of Dihydroorotate dehydrogenase (quinone), mitochondrial (Plasmodium falciparum (isolate 3D7)) (Q08210 whole entry, looked up): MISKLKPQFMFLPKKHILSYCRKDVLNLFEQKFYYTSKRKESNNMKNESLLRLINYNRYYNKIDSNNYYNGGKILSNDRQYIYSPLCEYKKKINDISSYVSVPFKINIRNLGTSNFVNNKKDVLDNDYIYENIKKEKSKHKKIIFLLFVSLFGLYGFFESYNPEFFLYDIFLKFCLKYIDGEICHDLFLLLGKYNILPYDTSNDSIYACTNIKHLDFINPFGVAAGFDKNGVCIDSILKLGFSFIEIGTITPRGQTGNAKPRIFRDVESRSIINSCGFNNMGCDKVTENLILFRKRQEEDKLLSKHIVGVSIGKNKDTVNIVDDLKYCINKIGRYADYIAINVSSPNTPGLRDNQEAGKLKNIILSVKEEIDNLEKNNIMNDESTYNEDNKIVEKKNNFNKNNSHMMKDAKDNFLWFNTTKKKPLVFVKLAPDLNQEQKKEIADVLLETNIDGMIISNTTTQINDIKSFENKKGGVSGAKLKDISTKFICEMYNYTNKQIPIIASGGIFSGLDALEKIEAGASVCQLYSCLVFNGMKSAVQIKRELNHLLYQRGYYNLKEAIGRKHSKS

A short description of experiment [5]: P. aeruginosa biofilm formation inhibitors, primary screen, strain PAO1, LB-PBS medium, absorbance 600 nm (AID 1176). The conditions noted are these: P. aeruginosa PAO1 growth/biofilm, A600, 12 h; higher = more signal.
Experiment [6] is described as follows: S. cerevisiae RM11-1a growth modifiers, primary screen, strain RM11-1a, OD600, basal, 24 h (AID 1177).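 Also: cultures grown under basal conditions with no added stressor.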 The conditions noted are these: OD600, 24 h, higher = more signal, called active from +8 up or from −8 down.
Experiment [7] is described as follows: E. coli acrAB mutant growth effects, primary screen, E. coli filamentation inducers, strain DRC39, OD650, 24 h (AID 1178).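 Also: growth measured as culture turbidity by optical density at 650 nm.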 The conditions noted are these: higher = more signal, called active from +8 up or from −8 down.
Experiment [8] is described as follows: E. coli acrAB mutant growth effects, primary screen, E. coli filamentation inducers, strain DRC39, OD650, 48 h (AID 1179).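 Also: screen aims at cell division blockers that make cells filament.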 Conditions: E. coli DRC39 delta-acrAB growth, higher = more signal, called active from +8 up or from −8 down.
Experiment [9] in a line: RPMI8226 myeloma cell viability, profiling panel, resazurin fluorescence, basal, 24 h, PK04 Diversity Set (AID 1180).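 Also: RPMI8826 multiple myeloma cell line at 5000 cells per well.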 The conditions noted are these: higher = more signal. (In general: Resazurin is reduced to fluorescent resorufin, in cell work by metabolically active cells.)
In experiment [10] the target is E3 ubiquitin-protein ligase XIAP (Homo sapiens) (UniProt P98170). The experiment can be described thus: XIAP binders, primary screen, biophysical, small-molecule microarray, fluorescence 635 nm (AID 1181).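 Also: score merges 667 nm emission and signal to noise over triplicate slides.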 Conditions: small-molecule microarray binding, higher = more signal.
Sequence of E3 ubiquitin-protein ligase XIAP (Homo sapiens) (P98170 whole entry, looked up): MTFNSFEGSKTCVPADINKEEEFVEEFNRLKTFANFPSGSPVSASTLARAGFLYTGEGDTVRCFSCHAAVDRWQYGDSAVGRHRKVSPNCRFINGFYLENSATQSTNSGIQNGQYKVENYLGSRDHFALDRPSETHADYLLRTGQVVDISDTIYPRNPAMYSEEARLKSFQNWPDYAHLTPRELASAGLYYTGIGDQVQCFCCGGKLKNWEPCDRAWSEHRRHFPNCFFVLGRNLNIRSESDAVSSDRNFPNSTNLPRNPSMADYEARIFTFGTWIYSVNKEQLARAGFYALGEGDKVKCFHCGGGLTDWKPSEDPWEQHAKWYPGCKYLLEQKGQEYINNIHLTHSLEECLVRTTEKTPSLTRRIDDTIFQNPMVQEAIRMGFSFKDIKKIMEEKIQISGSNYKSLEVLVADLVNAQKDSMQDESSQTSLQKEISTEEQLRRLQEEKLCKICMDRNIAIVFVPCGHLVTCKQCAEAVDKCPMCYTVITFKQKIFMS
In experiment [11] the test system is XIP peptide (Xip251-270) binding. The experiment can be described thus: small-molecule binders of XIP peptide, primary screen, biochemical, small-molecule microarray, fluorescence 635/667 nm, 0.1 µg/mL protein (AID 1182). Conditions: fluorescent protein binding, 635 nm, higher = more signal, called active from +8 up or from −8 down.
For experiment [12], the system named is XIP peptide (Xip251-270). The experiment can be described thus: small-molecule binders of XIP peptide, primary screen, biochemical, small-molecule microarray, fluorescence 635/667 nm, 0.5 µg/mL protein (AID 1183). Conditions: small-molecule microarray binding, fluorescence 635 nm; higher = more signal.
Experiment [13] in a line: Plasmodium falciparum growth inhibition, primary screen, strain 3D7, DAPI fluorescence, 100 nL (AID 1184).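 Also: parasites grown inside human red blood cells in medium with human serum.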 Conditions: P. falciparum 3D7 growth, 3 d, higher = more signal.
Experiment [14] concerns the target Homeobox protein Hox-A13 (Mus musculus) (UniProt Q62424). As to the kind of experiment: inhibitors of HoxA13-DNA binding, primary screen, biochemical, fluorescence polarization, labeled oligonucleotide (AID 1185). Conditions: 15 min, higher = more signal, called active from +8 up or from −8 down. A general note: Fluorescence polarisation rises when a labelled molecule tumbles more slowly, as on binding a larger partner.

Experiment [15] can be described thus: inhibitors of hydroxyurea-induced Chk1 phosphorylation, primary screen, imaging, HeLa, phospho-Chk1 antibody, percent positive cells (AID 1186). Conditions: hydroxyurea-induced phospho-Chk1 immunofluorescence imaging, higher = more signal.
The nature of experiment [16]: inhibitors of hydroxyurea-induced Chk1 phosphorylation, primary screen, imaging, HeLa, phospho-Chk1 nuclear intensity (AID 1187). The conditions noted are these: hydroxyurea-induced phospho-Chk1 immunofluorescence imaging, higher = more signal.

The source made the active and inactive calls. Unless noted, no rule for the calls is given here.

Sequence of Homeobox protein Hox-A13 (Mus musculus) (Q62424 whole entry, looked up): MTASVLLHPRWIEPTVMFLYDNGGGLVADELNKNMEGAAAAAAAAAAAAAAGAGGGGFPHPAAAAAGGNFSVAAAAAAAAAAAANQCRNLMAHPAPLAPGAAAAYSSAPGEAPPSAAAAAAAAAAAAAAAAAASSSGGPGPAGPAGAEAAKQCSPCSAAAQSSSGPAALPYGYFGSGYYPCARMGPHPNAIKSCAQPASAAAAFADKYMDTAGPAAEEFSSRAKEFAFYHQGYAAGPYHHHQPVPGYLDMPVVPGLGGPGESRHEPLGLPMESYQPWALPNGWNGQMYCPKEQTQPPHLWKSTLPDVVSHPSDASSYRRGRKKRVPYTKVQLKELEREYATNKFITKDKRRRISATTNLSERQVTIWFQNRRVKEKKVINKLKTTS

With `COC(=O)C1=CC(c2ccc(CO)cc2)=CC(c2cccs2)N(Cc2cccc(OC(F)(F)F)c2)C=C1C(=O)OC` (configuration not stated), the z-score was -0.55 in experiment [1]; -0.871 (inactive) in [2]; -1.67 (inactive) in experiment [3]; 0.683 (inactive) in experiment [5]; 1.62 (inactive) in experiment [6]; 0.0045 (inactive) in [7]. For the same molecule, the z-score was -0.964 (inactive) in experiment [8]; -0.701 in [9]; -1.91 in experiment [13]; -8.1 (active) in [14]; 0.311 (inactive) in experiment [15]; 0.206 (inactive) in experiment [16]. The composite z-score in experiment [4] is -5.67 (inactive); in [10], 0.109; in experiment [11], 2.19 (inactive); in experiment [12], 0.79.

Turning to `CC(C)NC(=O)[C@@]1(Cc2ccccc2I)c2ccccc2C(=O)N(C2CCCCC2)[C@H]1c1ccc(CO)cc1`, the z-score was 0.524 in experiment [1]; -0.557 (inactive) in experiment [2]; 0.224 (inactive) in experiment [3]; 0.593 (inactive) in experiment [5]; 1.31 (inactive) in experiment [6]; 0.545 (inactive) in experiment [7]. For the same molecule, the z-score in experiment [8] is 0.267 (inactive); in [9] it was 0.751; in [13], -1.89; in [14], -4.58 (inactive); in experiment [15], 0.551 (inactive); in [16], 0.615 (inactive). Further, the composite z-score in experiment [4] is -1.45 (inactive); in [10] it was 0.106; in experiment [11], 1.02 (inactive); in experiment [12], 0.84.

Consider `COC(=O)C[C@H]1O[C@]2(C(=O)N(Cc3ccccc3)c3ccc(I)cc32)[C@@H](C)[C@@H]1[Si](C)(C)c1ccc(OC)cc1`, for which the z-score is -0.583 in experiment [1]; -2.01 (inactive) in experiment [2]; -0.146 (inactive) in experiment [3]; -0.435 (inactive) in [5]; 0.765 (inactive) in experiment [6]; -0.493 (inactive) in [7]. The z-score in [8] is -0.598 (inactive); in experiment [9], -0.196; in [13], -3.07; in [14], 1.04 (inactive); in experiment [15], -0.504 (inactive); in experiment [16], -0.584 (inactive). For the same molecule, the composite z-score was 0.94 (inactive) in [4], -0.211 in [10], -0.0923 (inactive) in [11] and -0.0988 in [12].

In the case of `CCCCCCc1nc(-c2cc(C)c(OC)c(C)c2)cc2c1[Si](C(C)C)(C(C)C)O[C@H]2c1ccccc1`, the z-score in experiment [1] is 0.0796; in experiment [2], 0.54 (inactive); in experiment [3], 0.0808 (inactive); in experiment [5] it was -0.334 (inactive); in experiment [6] it was 0.315 (inactive); in experiment [7], 0.609 (inactive). Further, the z-score was 0.228 (inactive) in [8]; 0.219 in experiment [9]; -0.753 in experiment [13]; -1.91 (inactive) in experiment [14]; 0.0883 (inactive) in experiment [15]; -0.242 (inactive) in experiment [16]. For the same molecule, the composite z-score was -0.292 (inactive) in [4], -0.244 in experiment [10], -0.408 (inactive) in [11] and -0.461 in [12].

As to `O=C1O[C@H](c2ccccc2)[C@H](c2ccccc2)N2[C@H]1[C@@H](C(=O)NC[C@H](O)c1ccccc1)[C@]1(C(=O)Nc3ccc(C#CC4(O)CCCCCC4)cc31)[C@H]2c1ccc(OCCO)cc1`, the z-score in experiment [1] was -0.148; in [2] it was 0.359 (inactive); in [3], -0.15 (inactive); in experiment [5], 1.9 (inactive); in [6], 1.68 (inactive); in [7], 1.66 (inactive). In addition, the z-score in [8] was 0.855 (inactive); in experiment [9], 0.931; in experiment [13], -1.45; in experiment [14], 0.199 (inactive); in [15], -0.309 (inactive); in experiment [16], -0.412 (inactive). Also, the composite z-score was -1.82 (inactive) in experiment [4], -0.168 in experiment [10], -0.342 (inactive) in experiment [11] and 0.799 in [12].

In the case of `O=C1C2C=CC(C(O)Cc3ccccc3)N(Nc3ccc([N+](=O)[O-])cc3)C2C(=O)N1c1ccccc1` (configuration not stated), the z-score was -0.346 in [1]; -0.168 (inactive) in experiment [2]; -0.824 (inactive) in experiment [3]; 0.946 (inactive) in experiment [5]; -0.518 (inactive) in [6]; -1.22 (inactive) in experiment [7]. Further, the z-score in [8] is 0.0196 (inactive); in experiment [9], -0.358; in experiment [13], -0.463; in experiment [14] it was -5.69 (inactive); in experiment [15], 0.433 (inactive); in experiment [16], -0.541 (inactive). Also, the composite z-score is -0.75 (inactive) in [4], 0.202 in experiment [10], 2.76 (inactive) in experiment [11] and -0.224 in experiment [12].

For `COC(=O)[C@@]1(Cc2ccccc2CN=[N+]=[N-])N=C(c2ccc(OCCCO)cc2)O[C@H]1c1ccccc1N=[N+]=[N-]`, the z-score is -0.806 in experiment [1]; 1.49 (inactive) in experiment [2]; -3.44 (inactive) in experiment [3]; 1.69 (inactive) in experiment [5]; 2.6 (inactive) in [6]; 0.365 (inactive) in experiment [7]. Further, the z-score is -0.762 (inactive) in experiment [8]; -3.59 in [9]; -1.94 in [13]; 0.683 (inactive) in [14]; 0.0586 (inactive) in [15]; 0.0586 (inactive) in [16]. Besides, the composite z-score in [4] is 3.12 (inactive); in experiment [10] it was -0.0095; in experiment [11] it was 0.413 (inactive); in experiment [12], 0.653.
